An excerpt weighted towards active compounds, which were near 2.4% of everything screened.
D2 ag-1: activates the human D2 dopamine receptor; activation, % at 2 µM; 0.53% of 340,000 active; P14416; HEK293 T-REx D2 cells, calcium flux agonist mode;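 active means activation over 3 SD above normal in the single-dose calcium agonist read, cut at about 30% in these data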
Target sequence (P14416 whole entry, looked up): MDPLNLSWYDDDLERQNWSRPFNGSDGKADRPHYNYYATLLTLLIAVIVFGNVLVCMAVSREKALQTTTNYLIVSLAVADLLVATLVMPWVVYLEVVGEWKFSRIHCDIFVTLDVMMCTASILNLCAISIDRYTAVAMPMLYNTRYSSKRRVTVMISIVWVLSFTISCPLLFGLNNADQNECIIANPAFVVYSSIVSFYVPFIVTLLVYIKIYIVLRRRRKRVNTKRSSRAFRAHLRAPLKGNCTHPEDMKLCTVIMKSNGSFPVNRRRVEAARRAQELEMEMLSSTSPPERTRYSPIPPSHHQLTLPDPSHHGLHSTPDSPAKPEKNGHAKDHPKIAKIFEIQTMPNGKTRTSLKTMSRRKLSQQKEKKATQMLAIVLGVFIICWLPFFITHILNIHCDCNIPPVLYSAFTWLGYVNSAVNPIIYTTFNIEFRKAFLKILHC
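Tetracycline-induced HEK293 T-REx cells with force-coupled D2 receptor, plated overnight at 30 C, loaded with no-wash calcium dye. After a 10 s baseline, compound was pin-added and calcium flux read kinetically for 180 s; calcium rises flagged agonists.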
D2 PAM-1: D2 dopamine receptor (human) potentiation; P14416; HEK293 T-REx D2, calcium flux, EC20 dopamine potentiation; potentiation, % at 10 µM; 0.34% of 340,000 active;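 active means potentiation over 3 SD above the plate norm, cut at about 30% in these data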
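Potentiation of an EC20 dopamine calcium response is measured in a force-coupled, tetracycline-inducible Hek293 Trex D2 line. Compound-only kinetic reads over 180 s flag agonists before dopamine addition.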
D2 antagonist: antagonists of human D2 dopamine receptor; HEK293 TREx D2 cells, calcium flux, dopamine EC80; inhibition, % at 10 µM; P14416; 2% of 340,000 active; in the data active means inhibition above about 30%; inactive means below that, where a call was filed
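Read-out: kinetic calcium fluorescence (1 cycle/s) in inducible HEK293 T-REx D2 cells after an EC80 dopamine addition that followed 180 s compound preincubation. Loss of the dopamine response indicates antagonism.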
D2 PAM-2: positive allosteric modulators of human D2 dopamine receptor | DiscoveRx D2 beta-arrestin cells, luminescence, 90 min; 100% = 57 uM dopamine signal | potentiation, % (no concentration beside the values) | 0.23% of 360,000 active; in the data active means potentiation above about 50%; inconclusive means mostly about 30% to 49%
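PathHunter D2 cells, attached overnight at 37 deg C, received compound in DMSO plus dopamine at EC20 (50 nM final) for 90 min at 37 deg C. Beta-arrestin recruitment was read as luminescence after 1 h with detection reagent at ambient temperature.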
D2 ag-2: activates the human D2 dopamine receptor; P14416; DiscoveRx PathHunter D2 beta-arrestin, luminescence, 90 min; 100% = 57 uM dopamine signal; activation, % (no concentration beside the values); 0.084% of 360,000 active; AID 624465; in the data active means activation above about 40%; inconclusive means between about 15% and that limit
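DiscoveRx PathHunter D2 beta-arrestin cells (2,100/well) attached overnight, then compound-stimulated 90 min at 37 C in HBSS/10 mM HEPES/0.1% Tween-20 buffer; beta-galactosidase complementation read by luminescence after 1 h at ambient temperature. Dopamine 57 uM final (EC100) as control.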
Hits are given with their value; – = inactive; ? = inconclusive; · = no result shown.

SMILES | D2 ag-1 | D2 PAM-1 | D2 antagonist | D2 PAM-2 | D2 ag-2
COc1cc(CC2COC(c3ccc(O)c(OC)c3)C2COC(C)=O)ccc1O (stereo not drawn) | – | – | 45 | – | –
Cc1ccccc1NC(=O)CSc1nc(-c2ccccc2)cn1-c1ccccc1F | – | – | · | · | ·
COc1ccc(-c2ccc3[nH]c4c(c3c2)CCN2C(=O)[C@@H]([C@H](C)O)[C@@H](N(C)C(=O)Nc3ccc(F)cc3)C[C@@H]42)cc1 | · | · | · | – | –
Cc1ccc(NC(=O)C2CCN(S(=O)(=O)c3ccc4c(c3)NC(=O)CO4)CC2)cc1 | – | – | 32.0 | – | –
CCc1ccc(NC(=O)CC2C(=O)N(c3cccc(OC)c3)C(=O)N2Cc2ccc(F)cc2)cc1 (stereo not drawn) | – | – | · | · | ·
Cc1ccc2nc(N3C(=O)C(O)=C(C(=O)c4ccco4)C3c3ccc(C)o3)sc2c1 (stereo not drawn) | – | – | 31 | – | –
Fc1ccc(N2CCN(Cc3nnc(-c4ccccc4Cl)o3)CC2)cc1 | – | – | · | · | ·
Cc1ccc(/C=C/c2onc(C)c2S(=O)(=O)N2CCC(C(=O)N3CCCCC3)CC2)cc1 | – | – | 34.1 | – | –
Cc1cc(Nc2cccc(Br)c2)n2c(nc3ccccc32)c1C#N | – | – | · | · | ·
CCc1ccc(NC(=O)COc2cccc(-n3cnnn3)c2)cc1 | – | – | 37 | – | –
CCCCOc1ccccc1Cn1c(=O)oc2ccc(C)cc21 | – | – | 31 | – | –
CCC(Sc1nccn1C)C(=O)Nc1ccc(Cl)cn1 (stereo not drawn) | – | – | – | – | –
CCN1C(=O)/C(=C\C=C\c2ccccc2[N+](=O)[O-])SC1=S | – | – | – | – | –
CC/C(=N\NC(N)=O)c1ccc(OC)c(OC)c1 | – | – | 38.5 | – | –
Cc1cc(-c2ccc(S(=O)(=O)Nc3cc(Cl)ccc3C)s2)on1 | · | – | · | · | ·
CC1CN(CCOCCSc2ccc(Cl)cc2)CC(C)O1 (stereo not drawn) | – | – | 50.2 | – | –
COc1cc(NC(=O)C2CCN(c3nc4ccccc4nc3C(F)(F)F)CC2)cc(OC)c1 | – | – | · | · | ·
COc1cc(CN2CCN(c3cccc(C)c3C)CC2)cc(OC)c1O | – | – | 42 | – | –
Cc1cc2oc(=O)cc(CN3CCOCC3)c2c(C)c1Cl | – | – | – | – | –
COc1ccccc1C(=O)NCCC(=O)NCCC12CC3CC(CC(C3)C1)C2 | – | – | – | – | –
CC(C)C(=O)N1CCC1(C)C(=O)Nc1ccc2[nH]ccc2c1 (stereo not drawn) | · | · | · | – | –
CC(C)Cn1c(=S)[nH]c2cc(C(=O)O)ccc2c1=O | – | – | 31 | – | –
Cc1ccc(NC(=O)C2CCCN(S(=O)(=O)c3c(C)noc3/C=C/N(C)C)C2)c(C)c1 (stereo not drawn) | – | – | – | – | –
CC1CCc2c(sc(NC(=O)Cc3ccccc3)c2C(=O)Nc2ccc(Cl)cc2)C1 (stereo not drawn) | – | – | · | · | ·
COc1ccc(-n2c(C)cc(C(=O)Cn3nc(C(=O)O)c4ccccc4c3=O)c2C)cc1 | – | – | – | – | –
SMILES | D2 ag-1 | D2 PAM-1 | D2 antagonist | D2 PAM-2 | D2 ag-2
COc1cc(/C=C/C(=O)OCC(=O)N2CCN(S(=O)(=O)c3ccc(C)cc3C)CC2)cc(Cl)c1OC | – | – | – | ? | –
CCN(CC(=O)Nc1ccccc1C(F)(F)F)C(=O)c1ccc(-n2nc(C)c(CCC(=O)OC)c2C)cc1 | · | · | · | – | –
COc1cccc(OC)c1C(=O)N1CCN(Cc2ccc3c(c2)OCO3)CC1 | – | – | – | – | –
CCOc1ccccc1NC(=O)c1c(NC(=O)c2cccc(C)c2)sc2c1CCC2 | – | – | · | · | ·
O=C(OCc1nnc(-c2ccccc2)o1)c1cc(S(=O)(=O)N2CCOCC2)c(Cl)cc1Cl | – | – | 38 | – | –
CCN(CC)C(=O)CSc1nc(O)c(Cc2ccc(OC)cc2)c(=O)[nH]1 | – | – | – | – | –
C[C@H](N=C1NS(=O)(=O)c2ccccc21)C(=O)OCc1cc([N+](=O)[O-])cc2c1OCOC2 | – | – | 45 | – | –
O=C(Nc1ccc2c(c1)OCO2)C1CCN(Cc2cc3c(cc2O)OCO3)CC1 | – | – | 35.0 | – | –
Nc1nc(-c2ccccc2)c(-c2ccccc2)n1N | – | – | – | – | –
CCOC(=O)C(=O)Nc1ccc(S(=O)(=O)Nc2nccc(C)n2)cc1 | · | · | · | – | –
O=C(O)c1ccccc1OC(C(=O)Nc1cc(Cl)cc(Cl)c1)c1ccccc1 (stereo not drawn) | – | – | 36 | – | –
COCC(=O)OC1CCn2c1nc1c2C(=O)C(C)=C(NC(C)=O)C1=O (stereo not drawn) | · | · | · | 87 | ?
Cc1ccccc1NC(=O)Cn1nc(C)n2cccc2c1=O | – | – | – | – | –
CCCc1cc(N2CCCC(C(=O)NCc3ccc4c(c3)OCO4)C2)n2ncnc2n1 (stereo not drawn) | – | 36 | – | – | –
CCCN(CCC)c1ccc(/C=C/c2ccc3cc(OCC)ccc3n2)cc1 | 38 | – | – | – | –
CCOC(=O)C1=C(CN2CCN(C(=O)c3ccco3)CC2)NC(=O)NC1c1ccc(C)cc1 (stereo not drawn) | – | – | 36.7 | – | –
CN(C)C1(CNC(=O)c2cccc(S(=O)(=O)NCc3ccccc3)c2)CCCCC1 | – | – | 45 | – | –
O=C(CC1SC(N2CCOCC2)=NC1=O)Nc1ccc(Cl)cc1 (stereo not drawn) | – | – | 58 | – | –
O=C(C1CCN(S(=O)(=O)N2CCOCC2)CC1)N1CCc2ccccc21 | – | – | 35.6 | – | –
COc1ccc(-c2oc3ncnc(NCCCN(C)C)c3c2-c2ccc(OC)cc2)cc1 | – | – | 54 | – | –
CC(CNc1nc2ccccc2c2nc(-c3ccccc3)nn12)c1ccccc1 (stereo not drawn) | · | – | · | · | ·
O=C(NC1CCN(Cc2ccccc2)CC1)c1cccc(Br)c1 | – | – | 98 | – | –
COC(=O)C1=C(C(=O)c2ccc(C)cc2)C(c2ccc(OC)c(OC)c2)n2nnnc2N1 (stereo not drawn) | – | – | 33 | – | –
CCc1ccc(-c2cc(C)no2)cc1S(=O)(=O)N1CCN(c2ccc(F)cc2)CC1 | – | – | 36 | – | –
Clc1ccccc1CN1CCc2nc(N3CCN(c4ncccn4)CC3)ncc2C1 | – | – | · | · | ·
SMILES | D2 ag-1 | D2 PAM-1 | D2 antagonist | D2 PAM-2 | D2 ag-2
COC(=O)c1ccccc1OCCN1CCCCCC1 | – | – | 39 | – | –
COc1ccc([N+](=O)[O-])cc1NC(=S)NC(NC(C)=O)C(Cl)(Cl)Cl (stereo not drawn) | – | – | – | – | –
CC(C)CCNC(=O)C1CCN(c2nnc(-n3cccc3)s2)CC1 | – | – | – | – | –
CCOC(=O)c1c(NC(=O)COC(=O)c2nc(Cl)ccc2Cl)sc(C(=O)N(C)C)c1C | – | – | – | – | –
Cc1cc(C)nc(SCc2ccc(C(=O)N/N=C/c3cccc(O)c3O)cc2)n1 | – | – | – | 59 | –
CCC(=O)N1CCCc2cc(S(=O)(=O)N3CCC(C(=O)Nc4ccc(F)c(F)c4)CC3)ccc21 | – | – | · | · | ·

Assay outcomes deposited in PubChem BioAssay by National Center for Advancing Translational Sciences (NCATS).
